This note sets out measurements from PubChem BioAssay (NCI).

This is part of a sample that, as a whole, favours compounds with a hit. Of some 79,000 tested, about 15% had one in any assay. Unmarked numbers belong to inactive results. Calls of active or inactive are those of the source. Cut-off read from the data, not from the text of the source: active = growth inhibition above about 70%; inactive = the rest.

This assay is described as follows: NCI Yeast Anticancer Drug Screen. Data for the sgs1 strain (AID 173).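 Note: 0% = growth of vehicle-only control cultures.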 The conditions noted are these: S. cerevisiae sgs1 mutant, hits give high values. How it is done: Growth inhibition of yeast strains with defined genetic alterations is measured as a screen for potential anti-cancer activity. Selected strains with alterations in DNA damage repair or cell cycle control were exposed to compounds and growth inhibition was measured relative to vehicle treated controls. The strain used in this assay is sgs1

As for `CCCCCCCCCCCC1N=C(N)NC(CCCO)=C1C(=O)OC` (stereo not given), the growth inhibition runs as follows: (at 1.2 µM) 48%; (at 3.7 µM) 99% (active); (at 11.0 µM) 99% (active); (at 33.0 µM) 99% (active); (at 100.0 µM) 99% (active).

As to `CCOC1=C/C(=N\Nc2ccc([N+](=O)[O-])cc2)CCC1`, the growth inhibition (at 1.2 µM) was 1%; the growth inhibition (at 3.7 µM) is 3%; the growth inhibition (at 11.0 µM) was 18%; the growth inhibition (at 33.0 µM) was 50%; the growth inhibition (at 100.0 µM) was 20%.

Regarding `Cc1nc2c(Br)cc(Br)cc2c(=O)n1-c1ccccc1NC1OCC(O)C(O)C1O` (stereo not given), the growth inhibition (at 1.2 µM) was 2%; the growth inhibition (at 3.7 µM) was 5%; the growth inhibition (at 11.0 µM) was 13%; the growth inhibition (at 33.0 µM) was 41%; the growth inhibition (at 100.0 µM) was 88% (active).

For `CC(/C=C/c1ccccc1)=N\NC(N)=S`, the growth inhibition is -3% (at 1.2 µM); 9% (at 3.7 µM); 13% (at 11.0 µM); 30% (at 33.0 µM); 68% (at 100.0 µM).

Consider `S=C1SCN(C2CCCCC2)CN1C1CCCCC1`, for which the growth inhibition (at 1.2 µM) is -36%; the growth inhibition (at 3.7 µM) was -22%; the growth inhibition (at 11.0 µM) was -17%; the growth inhibition (at 33.0 µM) was 24%; the growth inhibition (at 100.0 µM) is 71% (active).

Regarding `Cc1cc2c3ccccc3c3ccccc3c2nn1`, the growth inhibition by setting is: (at 1.2 µM) -3%; (at 3.7 µM) -6%; (at 11.0 µM) 0%; (at 33.0 µM) 12%; (at 100.0 µM) 11%.

In the case of `C/C(=N\Nc1ccc([N+](=O)[O-])cc1[N+](=O)[O-])c1sc(-n2nc(-c3ccccc3)cc2-c2ccccc2)nc1C`, the growth inhibition is, setting by setting: (at 1.2 µM) 0%; (at 3.7 µM) 6%; (at 11.0 µM) 13%; (at 33.0 µM) 11%; (at 100.0 µM) 25%.

With `O=c1ccc2ccccc2c2ccccc12`, the growth inhibition was -2% (at 1.2 µM); 12% (at 3.7 µM); 69% (at 11.0 µM); 98% (active) (at 33.0 µM); 98% (active) (at 100.0 µM).
